Screens (PubChem)
Pf apPOL inh = Pf-apPOL DNA polymerase inhibition | Recombinant Pf-apPOL, molecular beacon fluorescence, 1.5 h | inhibition, % at 10 µM | 210,000 compounds, 0.25% hits | AID 1794808
mHTT CaM bind = mHTT-calmodulin interaction abrogation; P42858; AlphaScreen His-mHTT/GST-CaM binding, luminescence; inhibition, % at 15 µM; 190,000 compounds, 3.6% hits;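 also: 0% = both proteins with DMSO and 100% = one protein alone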
Target sequence (P42858 whole entry, looked up, stated change not applied): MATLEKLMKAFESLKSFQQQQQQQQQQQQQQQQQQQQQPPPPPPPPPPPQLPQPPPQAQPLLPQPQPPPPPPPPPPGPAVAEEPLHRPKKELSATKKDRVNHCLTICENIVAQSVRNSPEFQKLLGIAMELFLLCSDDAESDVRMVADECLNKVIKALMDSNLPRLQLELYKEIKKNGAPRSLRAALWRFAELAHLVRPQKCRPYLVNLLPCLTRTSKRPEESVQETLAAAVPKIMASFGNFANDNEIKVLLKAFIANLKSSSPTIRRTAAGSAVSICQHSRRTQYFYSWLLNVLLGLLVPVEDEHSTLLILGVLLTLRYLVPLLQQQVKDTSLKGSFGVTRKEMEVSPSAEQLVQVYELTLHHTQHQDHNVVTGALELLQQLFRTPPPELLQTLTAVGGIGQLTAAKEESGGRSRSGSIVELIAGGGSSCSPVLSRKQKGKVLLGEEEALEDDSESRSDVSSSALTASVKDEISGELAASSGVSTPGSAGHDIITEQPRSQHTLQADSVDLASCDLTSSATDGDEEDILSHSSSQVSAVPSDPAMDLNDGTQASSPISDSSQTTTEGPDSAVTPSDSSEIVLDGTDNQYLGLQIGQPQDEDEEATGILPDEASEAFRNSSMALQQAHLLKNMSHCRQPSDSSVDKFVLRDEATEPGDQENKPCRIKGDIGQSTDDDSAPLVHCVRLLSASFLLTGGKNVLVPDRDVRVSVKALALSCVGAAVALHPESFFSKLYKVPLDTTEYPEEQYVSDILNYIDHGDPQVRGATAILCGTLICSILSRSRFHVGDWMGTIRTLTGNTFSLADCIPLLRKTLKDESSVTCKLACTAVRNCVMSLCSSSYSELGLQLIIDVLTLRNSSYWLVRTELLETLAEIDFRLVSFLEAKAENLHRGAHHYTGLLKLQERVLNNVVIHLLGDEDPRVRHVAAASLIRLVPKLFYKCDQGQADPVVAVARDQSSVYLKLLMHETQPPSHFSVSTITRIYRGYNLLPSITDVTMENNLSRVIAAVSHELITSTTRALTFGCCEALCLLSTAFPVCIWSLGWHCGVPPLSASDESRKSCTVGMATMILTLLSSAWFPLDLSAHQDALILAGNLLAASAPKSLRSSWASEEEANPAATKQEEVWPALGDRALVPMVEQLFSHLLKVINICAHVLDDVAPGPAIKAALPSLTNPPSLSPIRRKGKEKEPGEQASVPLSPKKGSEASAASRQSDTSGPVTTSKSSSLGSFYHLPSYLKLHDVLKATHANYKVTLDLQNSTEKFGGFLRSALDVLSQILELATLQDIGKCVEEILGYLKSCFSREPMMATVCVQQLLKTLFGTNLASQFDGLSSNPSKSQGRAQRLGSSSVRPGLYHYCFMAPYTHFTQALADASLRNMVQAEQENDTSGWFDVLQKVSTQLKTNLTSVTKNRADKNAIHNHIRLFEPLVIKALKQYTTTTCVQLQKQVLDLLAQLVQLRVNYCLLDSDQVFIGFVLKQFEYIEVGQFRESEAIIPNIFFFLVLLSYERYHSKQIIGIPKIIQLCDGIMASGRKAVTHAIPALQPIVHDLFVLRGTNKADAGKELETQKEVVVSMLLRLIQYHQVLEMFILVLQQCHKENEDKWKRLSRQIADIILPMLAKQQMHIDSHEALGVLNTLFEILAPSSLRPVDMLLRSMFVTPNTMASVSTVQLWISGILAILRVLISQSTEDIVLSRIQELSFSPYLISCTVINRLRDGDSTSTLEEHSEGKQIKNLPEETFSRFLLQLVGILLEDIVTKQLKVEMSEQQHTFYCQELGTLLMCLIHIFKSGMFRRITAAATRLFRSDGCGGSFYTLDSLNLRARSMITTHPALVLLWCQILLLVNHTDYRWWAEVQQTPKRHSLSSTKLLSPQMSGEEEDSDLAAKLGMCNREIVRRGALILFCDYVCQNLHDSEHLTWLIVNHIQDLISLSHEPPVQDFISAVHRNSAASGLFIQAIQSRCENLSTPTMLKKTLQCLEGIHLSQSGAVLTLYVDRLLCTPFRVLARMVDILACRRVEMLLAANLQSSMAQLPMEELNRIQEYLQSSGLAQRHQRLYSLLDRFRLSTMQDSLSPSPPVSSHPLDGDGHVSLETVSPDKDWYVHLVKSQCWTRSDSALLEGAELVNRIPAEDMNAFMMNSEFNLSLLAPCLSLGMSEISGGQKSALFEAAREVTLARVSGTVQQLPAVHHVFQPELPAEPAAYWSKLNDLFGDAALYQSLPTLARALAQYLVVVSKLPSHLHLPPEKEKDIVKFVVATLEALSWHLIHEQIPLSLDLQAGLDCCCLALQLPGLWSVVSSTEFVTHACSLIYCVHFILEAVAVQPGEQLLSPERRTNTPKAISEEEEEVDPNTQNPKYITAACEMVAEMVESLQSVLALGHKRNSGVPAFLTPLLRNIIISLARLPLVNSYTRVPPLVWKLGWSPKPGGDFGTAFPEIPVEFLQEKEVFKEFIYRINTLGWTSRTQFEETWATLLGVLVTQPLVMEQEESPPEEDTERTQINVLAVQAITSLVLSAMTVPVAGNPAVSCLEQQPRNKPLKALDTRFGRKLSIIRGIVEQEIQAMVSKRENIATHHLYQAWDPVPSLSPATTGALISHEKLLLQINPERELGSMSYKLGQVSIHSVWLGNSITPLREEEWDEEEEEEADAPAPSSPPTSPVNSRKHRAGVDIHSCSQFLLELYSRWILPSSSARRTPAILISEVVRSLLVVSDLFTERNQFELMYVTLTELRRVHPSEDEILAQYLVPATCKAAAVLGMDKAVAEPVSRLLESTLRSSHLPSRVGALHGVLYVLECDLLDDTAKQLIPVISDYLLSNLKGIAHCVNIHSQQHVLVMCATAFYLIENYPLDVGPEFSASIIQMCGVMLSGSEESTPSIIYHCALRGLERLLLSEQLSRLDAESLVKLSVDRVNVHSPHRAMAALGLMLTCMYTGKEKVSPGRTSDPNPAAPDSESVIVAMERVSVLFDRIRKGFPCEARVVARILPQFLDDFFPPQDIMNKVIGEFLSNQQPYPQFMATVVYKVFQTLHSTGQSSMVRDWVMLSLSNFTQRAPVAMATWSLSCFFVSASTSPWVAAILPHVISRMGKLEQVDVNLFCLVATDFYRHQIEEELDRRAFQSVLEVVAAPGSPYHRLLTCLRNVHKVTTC
* marks the source's active call; other numbers are inactive results. In the library only some 3.6% were active in any assay of this set; here they are far more common. Rule as the data show it: active = inhibition above about 50%; inactive = the rest.

How did C=CCN1C(=O)/C(=C2\SC(N3CCCCC3)=NC2=O)c2cc(Br)ccc21 do in these assays?
mHTT CaM bind: 37.4

What do the screens show for `c1ccc(CN2CCN(c3ccccn3)CC2)cc1`?
Pf apPOL inh: -5.5; mHTT CaM bind: -7.3

How did COCCC1CCN(C(=O)CN(C)C(=O)c2n[nH]c3ccccc23)CC1 do in these assays?
Pf apPOL inh: -5.5; mHTT CaM bind: -3.7

What do the screens show for `Cc1cc(Br)ccc1NS(=O)(=O)c1ccc2nc(-c3ccccc3)[nH]c2c1`?
Pf apPOL inh: -9.1; mHTT CaM bind: -2.0

How did COc1cc(OC)cc(-c2nc3n(n2)C(c2ccc(F)cc2)C2=C(CCCC2=O)N3)c1 (stereo not drawn) do in these assays?
Pf apPOL inh: 1.7; mHTT CaM bind: 56.8*

Results for O=S(=O)(c1ccc(Cl)cc1Br)N1CCN(c2ccccc2)CC1 ?
Pf apPOL inh: -6.8; mHTT CaM bind: -13.4

How did O=C(COc1cccc(Cl)c1)NCc1ccco1 do in these assays?
Pf apPOL inh: -19.5; mHTT CaM bind: -3.9

Results for O=C1C(N2CCCN(S(=O)(=O)c3cccc(C(F)(F)F)c3)CC2)CCN1CC1CC1 (stereo not drawn) ?
Pf apPOL inh: 1.8; mHTT CaM bind: 42.0

How did COC(=O)c1cnc2nc(C)ccc2c1Nc1ccc(Cl)cc1 do in these assays?
Pf apPOL inh: -8.1; mHTT CaM bind: 62.0*

How did O=C1NN(c2ccc(F)cc2)C(=O)/C1=C/c1cccc([N+](=O)[O-])c1 do in these assays?
Pf apPOL inh: 1.0; mHTT CaM bind: 13.0

Results for COc1ccc(S(=O)(=O)NCCc2ccc(N3CCCC3)cc2)cc1OC ?
Pf apPOL inh: -0.2; mHTT CaM bind: 54.4*

Results for COc1ccc2c(c1)-c1c(ssc1=S)C(C)(C)N2 ?
mHTT CaM bind: 88.5*

How did CCCCCCCn1c(SCC(C)C)nc2c1c(=O)[nH]c(=O)n2C do in these assays?
mHTT CaM bind: -2.5

Results for CCc1cccc(NC(=O)N2CCC(c3cc(=O)n4nccc4n3C)CC2)c1 ?
Pf apPOL inh: 1.9; mHTT CaM bind: 4.3

What do the screens show for `CCOC1=NN(c2ccc([N+](=O)[O-])cc2)C(=O)/C1=C/c1ccc(Cl)c(Cl)c1`?
Pf apPOL inh: 8.1; mHTT CaM bind: 32.0

Results for COc1cc(OC)cc(C(=O)Nc2nc(-c3ccccn3)cs2)c1 ?
Pf apPOL inh: -6.2; mHTT CaM bind: 100.0*

How did O=C(CSC1=NS(=O)(=O)c2ccccc2N1)NCC1CCCO1 (stereo not drawn) do in these assays?
Pf apPOL inh: -1.7; mHTT CaM bind: -7.7

Results for O=C(Nc1ccc2c(c1)Sc1ccccc1C(=O)N2C1CC1)C1CCC1 ?
Pf apPOL inh: -5.2; mHTT CaM bind: 3.2

How did Cc1nn(CCCC(=O)Nc2cc(Oc3ccccc3)cc([N+](=O)[O-])c2)c(C)c1[N+](=O)[O-] do in these assays?
Pf apPOL inh: -2.1; mHTT CaM bind: 96.0*

What do the screens show for `O=C(c1cccc(F)c1)N1CCc2nc(-c3ccccc3)ncc2C1`?
Pf apPOL inh: -0.2; mHTT CaM bind: 0.8

How did Cn1ccnc1SCC(=O)N1c2ccccc2C(C)(c2ccc(Cl)cc2)CC1(C)C (stereo not drawn) do in these assays?
Pf apPOL inh: 4.7; mHTT CaM bind: 61.0*

Results for CN(C)c1ccc(CCNC(=O)C(=O)NCc2ccc3c(c2)OCO3)cc1 ?
Pf apPOL inh: 2.2; mHTT CaM bind: 20.9

How did O=c1ccc(-c2ccc(F)cc2)nn1CCc1nc(-c2ccc(F)cc2)no1 do in these assays?
Pf apPOL inh: -5.1; mHTT CaM bind: 70.4*

How did COc1ccc(NCc2ccc([N+](=O)[O-])s2)c(OC)c1 do in these assays?
Pf apPOL inh: 21.8; mHTT CaM bind: 66.9*

What do the screens show for `Cc1cc(C)n(-c2ccnc(NCCC3=CCCCC3)n2)n1`?
Pf apPOL inh: 3.7; mHTT CaM bind: -16.8

Results for O=C1N=c2ccccc2=C1c1sc(Nc2cccc(O)c2)nc1O ?
Pf apPOL inh: -1.0; mHTT CaM bind: 60.6*

Results for COc1ccccc1-n1nc(C(=O)N2CCC(Cc3ccccc3)CC2)c2ccccc2c1=O ?
Pf apPOL inh: -2.0; mHTT CaM bind: 58.0*

Results for CCn1cc(-c2nc(C)c(C(=O)Nc3ccc(C)cc3)s2)c2cccnc21 ?
Pf apPOL inh: 2.0; mHTT CaM bind: -13.5

How did COc1ccc(-c2nccc(C3CCCN(C(=O)Cc4ccc(F)cc4)C3)n2)cc1 (stereo not drawn) do in these assays?
Pf apPOL inh: 0.9; mHTT CaM bind: 22.0

How did N#Cc1c(N)nc(SCC(=O)c2ccc(Br)cc2)c(C#N)c1-c1ccccc1 do in these assays?
Pf apPOL inh: -12.2; mHTT CaM bind: -8.0

How did CCN(CC)C(=O)CC[C@H]1CC[C@]2(CCCN(C(=O)c3ccno3)C2)O1 do in these assays?
Pf apPOL inh: -8.9; mHTT CaM bind: -6.5

What do the screens show for `O=C(O)CCC1NC(=O)N(C2CCCCC2)C1=O` (stereo not drawn)?
mHTT CaM bind: -1.9

How did Cc1ccc(S(=O)(=O)Nc2ccc(N(C)C)cc2)cc1 do in these assays?
Pf apPOL inh: -55.7; mHTT CaM bind: 54.6*

What do the screens show for `O=C(NCCS(=O)(=O)N1CCOCC1)c1ccc2c(c1)OCO2`?
Pf apPOL inh: 1.0; mHTT CaM bind: -16.0

What do the screens show for `CN1C(=O)CC(C(=O)O)SC1=Nc1ccc(Br)cc1` (stereo not drawn)?
Pf apPOL inh: 7.9; mHTT CaM bind: 2.0

What do the screens show for `C=CCNC(SCc1ccccn1)=C(C#N)C#N`?
mHTT CaM bind: 11.8

Results for Cc1nc2c(C(=O)NCCc3ccccc3)cnn2c(C)c1Cc1ccccc1F ?
Pf apPOL inh: -11.7; mHTT CaM bind: 70.0*

How did CCCCN(C)Cc1c(O)ccc2c1OC(=Cc1ccc(OC)c(OC)c1)C2=O do in these assays?
Pf apPOL inh: -12.6; mHTT CaM bind: 1.7

What do the screens show for `COc1cc(C2C3=C(CCCC3=O)NC3=C2C(=O)c2ccccc23)ccc1O` (stereo not drawn)?
Pf apPOL inh: -16.5; mHTT CaM bind: 22.0

Results for O=C1NN(c2cccc(Br)c2)C(=O)/C1=C/c1ccccc1 ?
Pf apPOL inh: -1.3; mHTT CaM bind: 19.0

What do the screens show for `CCOc1ccccc1Nc1nc(SC)nc2c1CCC2`?
Pf apPOL inh: -0.8; mHTT CaM bind: 1.4

Results for CN(C)c1ccc(NC(=O)c2ccc(Cn3cc([N+](=O)[O-])cn3)cc2)cc1 ?
Pf apPOL inh: -3.5; mHTT CaM bind: 75.0*

Results for Cc1n[nH]c(C)c1N=Nc1ccc(F)cc1F ?
Pf apPOL inh: -0.4

Results for COc1ccc2c(c1)c(CN1CCC(C(=O)NCCCN3CCCCCC3)CC1)cn2C ?
Pf apPOL inh: -5.2; mHTT CaM bind: 43.5

How did CC(=O)N1c2ccccc2NC2=C(C(=O)CC(C)(C)C2)C1c1ccc([N+](=O)[O-])o1 (stereo not drawn) do in these assays?
Pf apPOL inh: 1.1; mHTT CaM bind: 1.6

What do the screens show for `O=C1C(Nc2ccc(O)cc2)=CC(=NS(=O)(=O)c2cccs2)c2ccccc21`?
Pf apPOL inh: 1.6; mHTT CaM bind: 94.0*

How did Cc1ccc(C)c(NC(=O)Cn2nc(N3CCCC(C)C3)c3ccccc3c2=O)c1 (stereo not drawn) do in these assays?
Pf apPOL inh: -2.8; mHTT CaM bind: -1.1
